# Data taken from PubChem BioAssay AID2283174 (EPA ToxCast).
# The source made the active and inactive calls. Rule for the calls: active = hit-call score of the fitted dose curve at least 0.9, where 1 is the maximum; inactive = score below 0.9.
# Target: human Mitogen-Activated Protein Kinase 11 (MAPK 11), MAPK11 (gene 5600) (UniProt Q15759)
# Experiment: NVS_ENZ_hMAPK11: NovaScreen (NVS) Enzymatic Assay for human Mitogen-Activated Protein Kinase 11 (MAPK 11)
# Method: NVS_ENZ_hMAPK11 is a biochemical, single-readout assay that uses extracted gene-proteins in a cell-free assay. Measurements were taken 0 hour after chemical dosing in a 384-well plate.NVS_ENZ_hMAPK11 is one of one assay component(s) measured or calculated from the NVS_ENZ_hMAPK11 assay. It is designed to make measurements of enzyme activity, a form of enzyme reporter, as detected with fluorescence intensity signals by Fluorescence and electrophoretic mobility shift technology.Data from the assay component NVS_ENZ_hMAPK11 was analyzed into 1 assay endpoint. This assay endpoint, NVS_ENZ_hMAPK11, was analyzed in the positive analysis fitting direction relative to DMSO as the negative control and baseline of activity. Using a type of enzyme reporter, loss-of-signal activity can be used to understand changes in the enzymatic activity as they relate to the gene MAPK11. Furthermore, this assay endpoint can be referred to as a primary readout, because this assay has produced multiple assay endpoints where this one serves a enzymatic activity function. To generalize the intended target to other relatable targets, this assay endpoint is annotated to the kinase intended target family, where the subfamily is serine/threonine kinase.
# Binding assays used specific radioligands (tritiated, iodinated) with non-radioactive competitive displacement ligands in agonist or antagonist protocols (as indicated) and various reference compounds and inhibitors to titrate specific binding to receptors and transporters. Most enzyme assays (CYPs, kinases, phosphatases, proteases, HDACs) used recombinant protein and specific substrates (fluorescence mostly, some colorimetric and radioactive) and inhibitors, followed by a biochemical separation of substrate and product. All assays for the biochemical HTS were initially run in duplicate at a single concentration (10 uM for CYP450 assays and 25 uM for all others). Assay-chemical combinations meeting a pre-defined threshold (e.g., 30% inhibition and other criteria defined below) were then run in singleton concentration-response format with maximum concentration of 20 uM for CYPs and 50 uM for all others. Each assay was run with positive and negative controls, and concurrent controls on every plate. The follow-up (secondary) screen tested active chemical-pairs in concentration series, as well as a few additional assays not tested in the primary screen, some selected negative inactives, and several cases re-run in the concentration series for confirmatory purposes.
# Chain of human Mitogen-Activated Protein Kinase 11 (MAPK 11), MAPK11 (gene 5600) (Q15759 whole entry, looked up): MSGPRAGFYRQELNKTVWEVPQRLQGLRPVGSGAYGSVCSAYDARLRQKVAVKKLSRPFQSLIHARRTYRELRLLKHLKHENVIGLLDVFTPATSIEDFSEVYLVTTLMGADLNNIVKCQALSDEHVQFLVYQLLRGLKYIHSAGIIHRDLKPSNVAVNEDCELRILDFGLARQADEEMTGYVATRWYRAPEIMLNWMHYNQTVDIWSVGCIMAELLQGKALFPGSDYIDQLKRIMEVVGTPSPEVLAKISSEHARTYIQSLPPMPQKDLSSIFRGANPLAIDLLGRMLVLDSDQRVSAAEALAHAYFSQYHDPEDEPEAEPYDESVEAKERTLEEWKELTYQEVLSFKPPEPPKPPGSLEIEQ
row,SMILES,outcome
1,C[Si](Cn1cncn1)(c1ccc(F)cc1)c1ccc(F)cc1,inactive
2,COc1nc(C)nc(NC(=O)NS(=O)(=O)c2ccccc2CCC(F)(F)F)n1,inactive
3,Fc1ccc(Oc2ccnc3cc(Cl)cc(Cl)c23)cc1,inactive
4,CC(C)(C)C(O)/C(=C\c1ccc(Cl)cc1Cl)n1cncn1 (centres undefined),inactive
